From PubChem BioAssay
In the library only some 1.8% were active in any assay of this set; here they are far more common.
VDR inhibitor: blocks the human vitamin D receptor; P11473; VDR-SRC2-3 peptide fluorescence polarization, 2 h; AID 504847; actives 0.93% (n = 400,000); Potency, µM, for inactives: max response, negative = inhibition, hits mostly inhibitors
Target sequence (P11473 whole entry, looked up): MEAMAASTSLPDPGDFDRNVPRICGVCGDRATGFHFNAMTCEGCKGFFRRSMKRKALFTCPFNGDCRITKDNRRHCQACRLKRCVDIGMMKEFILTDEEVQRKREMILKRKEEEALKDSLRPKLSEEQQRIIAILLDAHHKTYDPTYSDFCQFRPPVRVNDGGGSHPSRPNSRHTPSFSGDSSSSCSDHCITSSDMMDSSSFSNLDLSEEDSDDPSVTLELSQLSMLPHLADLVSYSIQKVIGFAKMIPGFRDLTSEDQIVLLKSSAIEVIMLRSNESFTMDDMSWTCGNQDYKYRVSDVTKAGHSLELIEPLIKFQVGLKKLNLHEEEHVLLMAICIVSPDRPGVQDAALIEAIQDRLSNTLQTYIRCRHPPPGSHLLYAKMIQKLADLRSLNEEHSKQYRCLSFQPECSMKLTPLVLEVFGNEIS
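Compounds are added to VDR with labelled SRC2-3 coactivator peptide and held 2 h at room temperature. Inhibition of the VDR–peptide interaction is then read as a change in fluorescence polarization.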
GCN5L2 inh: GCN5L2 (KAT2A) acetyltransferase inhibition; actives 0.21% (n = 390,000); GCN5L2 HAT assay, ThioGlo1 CoA-SH fluorescence; Q92830; Potency, µM (highest dose often 58.9 µM), without a hit: top-dose activity change, negative = inhibition, usual class: inhibitors
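Compounds, pin-transferred from DMSO stocks, meet 20nM GCN5L2 for 15 min before the reaction begins with H3(1-25) peptide (75uM) and acetyl-CoA (70uM). Thiol-reactive ThioGlo1 reports CoA release over 20 min at room temperature.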
TrxR1 inh: rat TrxR1 inhibition. O89049. recombinant rTrxR1, NADPH fluorescence consumption, selenite substrate. Potency, µM (titrated, usually from 114 µM), inactives show top-dose activity change, negative = inhibition, most hits filed as inhibitors. actives 1% (n = 390,000). AID 588453; also: nearly all actives have a fitted effect of over 65% in size
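Rat TrxR1 (90 nM in the dispensed reagent) was pre-reduced with 400 uM NADPH for 5 min at room temperature, then incubated with compound for 15 min. After 400 uM selenite was added, NADPH fluorescence (Ex 340/Em 450 nm) was followed for 8 min.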
TrxR1 substrate: substrates of rat thioredoxin reductase 1 | O89049 | purified TrxR1 substrate turnover, NADPH consumption readout | Potency, µM (series often up to 114 µM), for inactives: at the highest dose activity change, negative = substrate turnover | actives 0.01% (n = 390,000) | AID 588456; also: nearly all actives have a fitted effect of over 50% in size
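Rat TrxR1, dispensed at 90 nM, was prereduced with 400 uM NADPH (final) for 5 min at ~22 deg C, then incubated with compound 15 min before 400 uM selenite. A first-read NADPH fluorescence drop versus no-compound background flagged substrates.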
* marks the source's active call; other numbers are inactive results; ? = inconclusive; . = no result given; ! = a repeat was not active; [ ] = another dose, or the depositor's remark. Calls follow the shape of the dose curve; as a rule, active = well fitted curve in the direction sought with a large enough effect; inconclusive = small, poorly fitted or top-dose-only effect, or another doubt; inactive = no such curve, though single readings can be large; an effect the other way counts as inactive or inconclusive. % is scaled to controls: 0 for no effect and ±100 for the full control effect; potency is read from the fitted curve at half-maximal effect.

SMILES	VDR inhibitor	GCN5L2 inh	TrxR1 inh	TrxR1 substrate
Cc1cc2c(cc1C)N(C(=O)CCl)CCN2C(=O)CCl	?	.	1.12µM*	1.8%[57.1 µM]
CCNc1cc(O)ccc1C	79.4µM*	-8.3%	41.3%	5.7%
Cc1cccc(CS(=O)(=O)Cc2ccc(C(=O)NC(C)c3ccccc3)o2)c1 (configuration not stated)	-2.9%	-3.0%	-0.9%[57.1 µM]	2.9%[57.1 µM]
Cc1ccc2nc(/C(C#N)=C\c3ccc(N4CCOCC4)o3)[nH]c2c1	-11.5%	-9.6%	12.6µM*	5.2%
CCOc1ccc(-c2cc(C)n3nc(C(=O)Nc4cc(Cl)ccc4O)cc3n2)cc1	4.5%	-25.4%	9.4%	6.6%
CN1CCc2cccc3c2[C@@H]1Cc1ccc(O)c(O)c1-3	31.6µM*!	-11.8%	14.1µM*	11.5%
CCCCN(C)c1nc(-c2ccco2)c2c(c1C#N)CC(C)(C)OC2	20µM*	-27.4%	3.55µM*	-4.2%
CC(C)(C)Nc1nc2cc([N+](=O)[O-])ccc2o1	-9.7%	-2.9%	4.3%	-3.0%
Cc1cccc(N2C(=O)CC(Sc3ncn[nH]3)C2=O)c1 (configuration not stated)	7.9%	-9.9%	20µM*	-3.8%
O=C(c1ccccc1)c1ccc(OCCCCN2CCCCC2)cc1	-5.2%	0.1%	8.4%[57.1 µM]	13.4%[57.1 µM]
Cc1c(OCc2ccc(C(=O)O)cc2)ccc2c(-c3ccccc3)cc(=O)oc12	79.4µM*	-18.5%	0.2%	2.8%
Cc1cccc(N(CC(O)Cn2c3ccccc3c3ccccc32)S(=O)(=O)c2ccc(F)cc2)c1 (configuration not stated)	-25.4%	-3.0%	20.1%	-0.7%
CNC(=O)c1c(C)[nH]c(=S)c(C#N)c1-c1ccco1	?	-15.9%	12.6µM*	1.3%
CCOC(=O)c1c(C)oc2c1c(C(c1ccccc1)N1CCOCC1)c(O)c1ccccc12 (configuration not stated)	-14.5%	-7.2%	-18.1%[57.1 µM]	2.2%[57.1 µM]
COCCN(CC(=O)NCC1CCCO1)C(=O)CCC(=O)Nc1ccccn1 (configuration not stated)	35.5µM*	-6.9%	11.8%[57.1 µM]	3.9%[57.1 µM]
COC(=O)C1[C@H]2SC(C)(C)C(C(=O)OC)N2C(=O)N1Cc1ccccc1 (some centres not stated)	.	.	16.3%	-2.6%
O=C(COc1cccnc1[N+](=O)[O-])c1ccc(Cl)s1	50.1µM*	?	25.1µM*	-5.1%
Nc1nc(Cl)nc2c1ncn2[C@@H]1O[C@H](COP(=O)(O)OP(=O)(O)OP(=O)(O)O)[C@@H](O)[C@H]1O	2.3%	-16.6%	-7.6%[57.1 µM]	-0.9%[57.1 µM]
CCOC(=O)/C(C#N)=C/c1cc2cc(C)c(C)cc2nc1Cl	-14.8%	12.2%	1.8%	2.5%
COc1ccc(C(=O)/C=C/c2ccccc2OC)c(OC(=O)c2ccc([N+](=O)[O-])cc2)c1	-18.5%	.	7.0%	5.2%
COc1ccc(C2NC(Cc3ccccc3)(C(=O)O)C3C(=O)N(c4ccccc4OC)C(=O)C23)cc1 (configuration not stated)	-6.0%	2.6%	56.2µM*	7.0%
Cc1ccc2c(C(=O)CNc3nccs3)c[nH]c2c1	.	.	1.4%	-0.5%
CCOc1c(Cl)cc(CNc2ccc(N3CCCC3)cc2)cc1OC	14.1µM*	-8.9%	12.6µM*	-8.8%
CC(=O)Oc1ccc(/C=C2/C(=O)N(c3ccccc3)N=C2C)cc1	?	1.3%	-22.7%	2.1%
CC(=O)Nc1cc([N+](=O)[O-])cc(NC(C)=O)c1NC(C)=O	.	.	2.5%	-5.9%
SMILES	VDR inhibitor	GCN5L2 inh	TrxR1 inh	TrxR1 substrate
O=C(O)c1cccc(Cn2c(Cl)c(/C=N/NC(=O)c3ccco3)sc2=O)c1	-0.7%	-0.3%	79.4µM*	-19.1%
Oc1cccc(C2c3[nH]c4ccccc4c3CCN2Cc2ccoc2)c1 (configuration not stated)	-17.8%	-4.0%	39.8µM*	5.8%
COc1ccc(NC(=O)CCCS(=O)(=O)c2nc(-c3ccc(OC)c(OC)c3)cc(C(F)(F)F)n2)cc1OC	79.4µM*	-9.4%	25.1µM*	-4.6%
COCC(=O)N1CCC2(CCCN(Cc3ccccc3OC)C2)CC1	-2.9%	8.2%	.	.
NN/C(=C\[N+](=O)[O-])Nc1ccc(Cl)cc1	-5.5%	3.9%	15.8µM*	-0.2%
Cc1ccc(N2C(=O)CC(Sc3ccccc3C(=O)O)C2=O)cc1 (configuration not stated)	-18.8%	0.5%	?	-5.9%
CCOC(=O)c1[nH]c2ccccc2c1NC(=O)c1ccc(S(=O)(=O)N(C)C)cc1	5.6%	-3.3%	16.1%	0.4%
CC(C)Cn1cnc2c(Sc3c([N+](=O)[O-])ncn3C)nc(N)nc21	9.5%	.	2µM*	-7.7%
COc1ccccc1-n1c(SCC(=O)N(C)C)nnc1-c1ccco1	23.0%	.	-6.0%	0.2%
CC(C)(C)OC(=O)N[C@@H](Cc1ccccc1)c1nnc(S(=O)(=O)Cc2ccccc2)o1	.	31.3%	.	.
O=C(/C=C/c1ccco1)Nc1cc(Cl)ccc1C(=O)O	?	-24.0%	12.6µM*	-19.0%
CC(=O)c1sc(NC(=O)C=C(C)C)nc1C	16.5%	-6.3%	2.6%	-5.8%
O=C(O)c1ccccc1SC1CC(=O)N(c2ccc3c(c2)OCO3)C1=O (configuration not stated)	-20.6%	0.3%	39.8µM*	7.7%
CCC[C@H]1COCCS(=O)(=O)N1Cc1cccc(F)c1	.	.	19.0%	-1.2%
Cc1ccc(NC(=O)Cn2cc3c(n2)CCCC3)cc1Cl	20.4%	0.8%	1.0%	-4.2%
COc1ccc(NC(=O)c2nc(S(=O)(=O)Cc3ccc(C)cc3)ncc2Cl)cc1	?	1.7%	2.51µM*	6.0%
Cc1cnc2c(C)cccc2c1/C=C/c1ccc(N(C)C)cc1	.	.	-5.0%	-4.8%
COc1ccc(OC)c(NC(=O)CSc2ccc(-c3ccco3)nn2)c1	?	-8.6%	3.98µM*	-4.5%
O=C(/C=C/c1ccco1)N1CCc2ccccc21	0.6%	-2.8%	56.2µM*	-12.0%
COC(=O)CCCCCN1C(=O)/C(=C\c2ccncc2)SC1=S	79.4µM*	-13.7%	1.6%	-7.0%
Cn1nc(C(F)(F)F)cc1Oc1ncc(C(F)(F)F)cc1Cl	1.41µM*	-15.0%	22.5%[57.1 µM]	-9.7%
CCOC(=O)c1c(C)oc2c1c(C(c1cccnc1)N1CCCCC1)c(O)c1ccccc12 (configuration not stated)	-16.8%	-9.3%	7.08µM*	1.6%
O=C(NNc1ccccc1[N+](=O)[O-])Nc1ccc(Cl)c(Cl)c1	-9.6%	-0.7%	13.1%	6.0%[57.1 µM]
CC(=O)Nc1ccc(NC(=O)COC(=O)/C(=C/c2ccccc2)n2nnnc2C)cc1	?	-4.1%	70.8µM*	1.7%
C(=Cc1cccnc1)c1ccncc1	16.0%	.	11.2%[2.29 µM]	4.4%[57.1 µM]
CCC(=O)Nc1c(C#N)c2nc3ccccc3nc2n1C1CCCCC1	6.4%	0.8%	-6.8%	6.5%
O=S(=O)(c1ccccc1)c1nc(-c2cccs2)oc1SCc1ccccc1Cl	4.1%	-6.1%	13.6%[2.29 µM]	12.0%[2.29 µM]
c1ccc(-c2nnc3sc(-c4ccncc4)nn23)cc1	-19.9%	-2.6%	3.8%	-9.1%
CC(=O)Oc1ccc2c(C)cc(=O)oc2c1	11.6%	1.8%	1.9%[57.1 µM]	21.1%[57.1 µM]
